In publication PMC3218832:

target: RELARELA (p65 homodimer) (Homo sapiens, UniProt Q04206 1-307); assay: protein binding microarray; high values mean tight binding; settings: dsDNA, one strand shown
Sequence (Q04206 1-307): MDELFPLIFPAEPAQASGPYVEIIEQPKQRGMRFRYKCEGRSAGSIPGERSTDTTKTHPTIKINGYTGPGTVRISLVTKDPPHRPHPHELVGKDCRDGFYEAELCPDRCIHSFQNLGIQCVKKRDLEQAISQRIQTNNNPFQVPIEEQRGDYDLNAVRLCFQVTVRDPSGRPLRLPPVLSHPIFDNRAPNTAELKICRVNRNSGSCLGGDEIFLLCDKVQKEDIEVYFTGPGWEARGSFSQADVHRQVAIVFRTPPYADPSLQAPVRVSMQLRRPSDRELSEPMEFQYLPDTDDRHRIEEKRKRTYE

Row | Sequence | binding signal
1 | CAAAAGACCCT | -0.503 z-score
2 | AGGTTCATCCC | -0.622 z-score
3 | CGAAGCTTCCC | 0.142 z-score
4 | AGAGAGGTCCT | 0.413 z-score
5 | CGATATTTCCT | 0.574 z-score
6 | CAAGAACCCCC | -0.244 z-score
7 | GGAGGAGTCCC | 0.299 z-score
8 | CAAGTAATCCC | -0.158 z-score
9 | GGGATGCCCCT | 1.02 z-score
10 | AGATTTATCCC | -0.076 z-score
11 | GAGAGACTCCT | -0.455 z-score
12 | GAGAATACCCC | 0.964 z-score
13 | AGATTGACCCT | -0.149 z-score
14 | AGGGGAGTCCT | 0.691 z-score
15 | CAGGGGATCCC | 1.59 z-score
16 | AAGGTGTCCCT | -0.0449 z-score
17 | CGGGGAATCCC | 3.57 z-score
18 | GAGGGCACCCT | -0.976 z-score
19 | CAGAATACCCT | 0 z-score

Row | Sequence | binding signal
20 | AGGAGGATCCT | -0.49 z-score
21 | AGAAAAGCCCC | 1.13 z-score
22 | GAAGGGCTCCC | -1.08 z-score
23 | CAAAAGTTCCC | 1.7 z-score
24 | GGGATCGTCCT | 0.173 z-score
25 | CGAGGGTTCCC | -0.124 z-score
26 | CAATAACTCCC | 0.145 z-score
27 | AAGAGGTTCCT | 0.0133 z-score
28 | CAGTGAACCCC | -0.0364 z-score
29 | AAAATCGCCCT | -0.445 z-score
30 | GAATAAGTCCC | 0.563 z-score
31 | AAGGACTCCCC | 0.78 z-score
32 | GAGGGCATCCC | 0.359 z-score
33 | AAAGTTACCCT | -0.188 z-score
34 | GAGTGCTTCCC | 0.545 z-score
35 | AAGTGAACCCT | -0.647 z-score
36 | GAGGGTTCCCT | -0.44 z-score
37 | CAGATAGCCCT | -0.575 z-score
38 | GGAGAAACCCT | 0.379 z-score

target: p50p50 homodimer (Homo sapiens, UniProt P19838 7-356); assay: as above; settings: dsDNA, one strand shown
Sequence (P19838 7-356): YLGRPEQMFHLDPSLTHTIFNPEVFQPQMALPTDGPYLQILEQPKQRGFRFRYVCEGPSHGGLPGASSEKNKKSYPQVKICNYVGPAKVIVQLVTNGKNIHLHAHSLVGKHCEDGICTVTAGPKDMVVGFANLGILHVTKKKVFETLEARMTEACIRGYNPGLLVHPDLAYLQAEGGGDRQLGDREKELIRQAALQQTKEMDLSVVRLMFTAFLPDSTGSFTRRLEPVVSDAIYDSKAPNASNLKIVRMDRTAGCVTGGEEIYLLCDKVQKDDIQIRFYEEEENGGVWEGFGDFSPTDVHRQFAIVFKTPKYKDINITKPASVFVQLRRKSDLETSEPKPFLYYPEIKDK

Row | Sequence | binding signal
39 | CAAAAGACCCT | 0.305 z-score
40 | AGGTTCATCCC | -0.302 z-score
41 | CGAAGCTTCCC | -0.668 z-score
42 | AGAGAGGTCCT | -1.58 z-score
43 | CGATATTTCCT | -0.558 z-score
44 | CAAGAACCCCC | 1.28 z-score
45 | GGAGGAGTCCC | 0.853 z-score
46 | CAAGTAATCCC | -0.156 z-score
47 | GGGATGCCCCT | 0.778 z-score
48 | AGATTTATCCC | -0.338 z-score
49 | GAGAGACTCCT | -2.14 z-score
50 | GAGAATACCCC | 1.14 z-score
51 | AGATTGACCCT | -0.594 z-score
52 | AGGGGAGTCCT | 0.962 z-score
53 | CAGGGGATCCC | 1.03 z-score
54 | AAGGTGTCCCT | 0.811 z-score
55 | CGGGGAATCCC | 1.22 z-score
56 | GAGGGCACCCT | -1.27 z-score
57 | CAGAATACCCT | 1.12 z-score

Row | Sequence | binding signal
58 | AGGAGGATCCT | -1.69 z-score
59 | AGAAAAGCCCC | 0.938 z-score
60 | GAAGGGCTCCC | -1.07 z-score
61 | CAAAAGTTCCC | 0.79 z-score
62 | GGGATCGTCCT | -0.724 z-score
63 | CGAGGGTTCCC | -0.573 z-score
64 | CAATAACTCCC | 0.702 z-score
65 | AAGAGGTTCCT | -1.79 z-score
66 | CAGTGAACCCC | -0.483 z-score
67 | AAAATCGCCCT | -0.836 z-score
68 | GAATAAGTCCC | 1.13 z-score
69 | AAGGACTCCCC | 0.758 z-score
70 | GAGGGCATCCC | -0.785 z-score
71 | AAAGTTACCCT | 0.663 z-score
72 | GAGTGCTTCCC | -0.398 z-score
73 | AAGTGAACCCT | -1.09 z-score
74 | GAGGGTTCCCT | -0.133 z-score
75 | CAGATAGCCCT | -1.02 z-score
76 | GGAGAAACCCT | -0.144 z-score
